Results reported in PubChem BioAssay AID1159580 (chemical genetic matrix, 2015).
Where “and” joins values, the source holds several entries; their conditions need not be identical. Equal values may be shown once. The whole screen tested about 5,500 compounds, of which about 2,000 (36%) were called active. About 18% were inconclusive and are not listed. No stated cut-off is given here; in the data, active means normalized growth mostly below about 0.91 (no sharp cut-off); inconclusive means no clear call, values can overlap the other calls; inactive means mostly above about 0.92. This is one part of the list.

Experiment: chemical genetic growth profiling, strain panel (AID 1159580);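 further: tested at 20 µM; growth read once vehicle control cultures reached saturation at 30 °C; 1 = growth at the plate median or of vehicle wells; lower values mean less growth of the strain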
Conditions: S. cerevisiae deletion strains, growth OD

Measured: normalized growth

O=C1O[C@H](C(O)CO)C(O)=C1O (some centres undefined)
inactive: locus YAL021C, strain ccr4, hits give low values 0.975 | locus YAL026C, strain drs2, hits give low values 0.974 | locus YAL030W, strain snc1, hits give low values 0.988 | locus YBL061C, strain skt5, hits give low values 0.984 | locus YBR009C, strain hhf1, hits give low values 0.992 | locus YBR021W, strain FUR4, hits give low values 0.976 | locus YBR023C, strain chs3, hits give low values 0.978 | locus YBR171W, strain sec66, hits give low values 0.983 | locus YBR229C, strain ROT2, hits give low values 0.991 | locus YBR231C, strain swc5, hits give low values 1.01 | locus YBR279W, strain paf1, hits give low values 0.986 | locus YCL011C, strain gbp2, hits give low values 0.989 | locus YCL016C, strain dcc1, hits give low values 0.986 | locus YCL029C, strain bik1, hits give low values 0.96 | locus YCL061C, strain MRC1, hits give low values 0.975 | locus YCL069W, strain vba3, hits give low values 0.997 | locus YCR088W, strain abp1, hits give low values 0.985 | locus YDL005C, strain med2, hits give low values 0.983 | locus YDL035C, strain GPR1, hits give low values 1.03 | locus YDL040C, strain nat1, hits give low values 0.987 | locus YDL074C, strain BRE1, hits give low values 0.997 | locus YDL101C, strain DUN1, hits give low values 0.993 | locus YDL185W, strain tfp1, hits give low values 0.973 | locus YDL192W, strain arf1, hits give low values 0.977 | locus YDR001C, strain nth1, hits give low values 0.99 | locus YDR069C, strain doa4, hits give low values 0.991 | locus YDR101C, strain arx1, hits give low values 0.954 | locus YDR137W, strain rgp1, hits give low values 0.971 | locus YDR159W, strain sac3, hits give low values 0.984 | locus YDR162C, strain NBP2, hits give low values 1.01 | locus YDR195W, strain ref2 0.991 | locus YDR297W, strain sur2, hits give low values 0.992 | locus YDR318W, strain mcm21, hits give low values 1 | locus YDR334W, strain swr1, hits give low values 0.979 | locus YDR335W, strain msn5, hits give low values 0.993 | locus YDR388W, hits give low values 0.977 | locus YDR392W, strain spt3, hits give low values 0.916 | locus YDR502C, strain sam2, hits give low values 0.996 | locus YEL003W, strain gim4, hits give low values 1 | locus YEL037C, strain rad23, hits give low values 0.988 | locus YEL061C, strain CIN8 (second series), hits give low values 0.989 | locus YEL061C, strain CIN8, hits give low values 1.02 | locus YER015W, strain faa2, hits give low values 0.971 | locus YER016W, strain bim1, hits give low values 0.997 | locus YER110C, hits give low values 0.974 | locus YER111C, strain swi4, hits give low values 0.983 | locus YER155C, strain BEM2 (second series), hits give low values 0.992 | locus YER155C, strain BEM2, hits give low values 0.976 | locus YER167W, strain BCK2, hits give low values 1 | locus YFR010W, strain ubp6, hits give low values 0.975 | locus YGL078C, strain dbp3, hits give low values 0.964 | locus YGL086W, strain mad1, hits give low values 0.957 | locus YGL167C, strain pmr1, hits give low values 0.984 | locus YGL173C, strain kem1, hits give low values 0.982 | locus YGL227W, strain vid30, hits give low values 0.992 | locus YGL240W, strain doc1, hits give low values 0.986 | locus YGL248W, strain PDE1, hits give low values 0.997 | locus YGL253W, strain hxk2, hits give low values 0.992 | locus YGR135W, strain pre9, hits give low values 1.01 | locus YGR229C, strain SMI1, hits give low values 1.01 | locus YGR252W, strain gcn5, hits give low values 1.06 | locus YHR013C, strain ard1, hits give low values 0.957 | locus YHR027C, strain rpn1, hits give low values 1.01 | locus YHR030C, strain SLT2, hits give low values 0.991 and 0.989 | locus YHR079C, strain IRE1 (second series), hits give low values 0.984 | locus YHR079C, strain IRE1, hits give low values 1 | locus YHR094C, strain hxt1, hits give low values 0.976 | locus YHR129C, strain ARP1, hits give low values 1 | locus YHR142W, strain chs7, hits give low values 0.979 | locus YHR200W, strain rpn10, hits give low values 0.982 | locus YIL066C, strain RNR3, hits give low values 0.987 | locus YIL073C, strain SPO22, hits give low values 0.997 | locus YIL125W, strain kgd1, hits give low values 0.967 | locus YIR030C, strain dcg1, hits give low values 0.978 | locus YJL092W, strain hpr5, hits give low values 0.988 | locus YJL095W, strain BCK1 (second series), hits give low values 0.991 | locus YJL095W, strain BCK1, hits give low values 1.02 and 0.983 | locus YJL115W, strain asf1, hits give low values 0.987 | locus YJL129C, strain trk1, hits give low values 0.992 | locus YJL134W, strain LCB3, hits give low values 0.987 | locus YJL154C, strain vps35, hits give low values 1 | locus YJL164C, strain tpk1, hits give low values 0.969 | locus YJL166W, strain qcr8, hits give low values 0.97 | locus YJL168C, strain set2, hits give low values 0.979 | locus YJL187C, strain SWE1 (second series), hits give low values 0.999 | locus YJL187C, strain SWE1, hits give low values 0.986 | locus YJR043C, strain POL32, hits give low values 0.999 | locus YJR066W, strain TOR1, hits give low values 0.943 | locus YKL009W, strain mrt4, hits give low values 1.01 | locus YKL068W, hits give low values 0.992 | locus YKL085W, strain MDH1 (second series), hits give low values 0.992 | locus YKL085W, strain MDH1, hits give low values 0.992 | locus YKL160W, strain elf1, hits give low values 0.971 | locus YKR001C, strain vps1, hits give low values 0.949 | locus YKR026C, strain gcn3, hits give low values 0.99 | locus YKR091W, strain srl3, hits give low values 0.986 | locus YLL001W, strain dnm1, hits give low values 0.987 | locus YLL026W, hits give low values 0.998 | locus YLL041C, strain sdh2, hits give low values 0.988 | locus YLR027C, strain aat2, hits give low values 0.99 | locus YLR039C, strain RIC1, hits give low values 1.03 | locus YLR058C, strain SHM2, hits give low values 1.01 | locus YLR102C, strain apc9, hits give low values 0.98 | locus YLR113W, strain HOG1, hits give low values 0.974 | locus YLR221C, strain rsa3, hits give low values 0.975 | locus YLR258W, strain gsy2, hits give low values 0.99 | locus YLR262C, strain YPT6 (second series), hits give low values 0.952 | locus YLR262C, strain YPT6, hits give low values 1.04 | locus YLR268W, strain sec22, hits give low values 0.933 | locus YLR320W, strain mms22, hits give low values 0.975 | locus YLR330W, strain CHS5, hits give low values 0.99 | locus YLR342W, strain FKS1 (second series), hits give low values 0.989 | locus YLR342W, strain FKS1, hits give low values 0.98 | locus YLR357W, strain rsc2, hits give low values 0.952 | locus YLR370C, strain arc18, hits give low values 0.986 | locus YLR371W, strain rom2, hits give low values 0.959 | locus YLR384C, strain iki3, hits give low values 0.971 | locus YLR418C, strain cdc73, hits give low values 1.02 | locus YML016C, strain PPZ1, hits give low values 0.958 | locus YML032C, strain rad52, hits give low values 1.02 | locus YML120C, strain ndi1, hits give low values 0.978 | locus YML124C, strain tub3, hits give low values 0.972 | locus YMR058W, strain fet3, hits give low values 0.99 | locus YMR078C, strain ctf18, hits give low values 0.961 | locus YMR125W, strain sto1, hits give low values 0.979 | locus YMR129W, hits give low values 0.996 | locus YMR205C, strain PFK2, hits give low values 0.963 | locus YMR223W, strain ubp8, hits give low values 0.982 | locus YMR231W, strain pep5, hits give low values 0.986 | locus YMR307W, strain GAS1, hits give low values 1.01 | locus YNL067W, strain RPL9B, hits give low values 1 | locus YNL071W, strain lat1, hits give low values 0.986 | locus YNL128W, strain TEP1, hits give low values 0.988 | locus YNL183C, strain NPR1, hits give low values 0.932 | locus YNL209W, strain ssb2, hits give low values 0.998 | locus YNL233W, strain BNI4, hits give low values 0.993 | locus YNL248C, strain rpa49, hits give low values 0.983 | locus YNL250W, strain rad50, hits give low values 0.962 | locus YNL271C, strain bni1, hits give low values 0.966 | locus YNL298W, strain CLA4, hits give low values 0.979 | locus YNL307C, strain MCK1, hits give low values 0.965 | locus YNL322C, strain KRE1 (second series), hits give low values 0.984 | locus YNL322C, strain KRE1, hits give low values 0.995 | locus YNR049C, strain mso1, hits give low values 0.986 | locus YNR052C, strain pop2, hits give low values 0.985 | locus YOL006C, strain TOP1, hits give low values 0.979 | locus YOL012C, strain htz1 1.07 | locus YOL147C, strain pex11, hits give low values 0.982 | locus YOR001W, strain rrp6, hits give low values 0.989 | locus YOR061W, strain CKA2, hits give low values 0.992 | locus YOR069W, strain VPS5, hits give low values 0.991 | locus YOR070C, strain gyp1, hits give low values 0.989 | locus YOR080W, strain dia2, hits give low values 0.981 | locus YOR083W, strain WHI5, hits give low values 0.973 | locus YOR106W, strain vam3, hits give low values 0.962 | locus YOR136W, strain idh2, hits give low values 0.96 | locus YOR144C, strain elg1, hits give low values 0.974 | locus YOR184W, strain ser1, hits give low values 0.991 | locus YOR231W, strain MKK1, hits give low values 0.965 | locus YOR265W, strain rbl2, hits give low values 0.984 | locus YOR270C, strain vph1, hits give low values 0.987 | locus YOR290C, strain snf2, hits give low values 0.953 | locus YOR316C, strain cot1, hits give low values 0.976 | locus YPL051W, strain arl3, hits give low values 0.977 | locus YPL078C, strain atp4, hits give low values 0.979 | locus YPL106C, strain sse1, hits give low values 0.93 | locus YPL240C, strain hsp82, hits give low values 0.995 | locus YPL241C, strain CIN2, hits give low values 0.993 | locus YPL256C, strain CLN2, hits give low values 1 | locus YPR119W, strain clb2, hits give low values 0.976 | locus YPR141C, strain kar3, hits give low values 0.973 | locus YPR163C, strain tif3, hits give low values 0.975 | locus YPR167C, strain met16, hits give low values 0.998 | strain wtn01, hits give low values 0.932
